# ± gives the standard deviation.
# Experiments:
# Conditions in all cases: modulator concentration 10 µM
# [1] = system: RAW-Dual (murine macrophage reporter line); experiment: NF-kB reporter (SEAP) activity fold change vs agonist alone; higher = enhanced NF-kB activity
# Procedure, shortened: (§1)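 RAW-Dual murine macrophage reporter cells were plated at 50 000 per well in 384-well plates, pin-transferred compound to 10 μM final, and pre-incubated for 1 hour at 37 °C before a PRR agonist was added and the cells incubated overnight. NF-κB activity was read from supernatant SEAP with QUANTI-Blue at 620 nm absorbance, and IRF activity from Lucia luciferase with QUANTI-Luc by luminescence. Each signal was expressed as fold change by dividing by the mean agonist-only control on the same plate. Two replicate plates were averaged, with errors obtained by propagation.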
# [2] = system: RAW-Dual (murine macrophage reporter line); experiment: IRF reporter (Lucia luciferase) activity fold change vs agonist alone; higher = enhanced IRF activity
# Procedure, shortened: as §1
# [3] = system: RAW-Dual (murine macrophage reporter line); experiment: viability score (confluency relative to resting cells, overnight) (fraction); higher = more viable, active = viable (0.7 or more)
# Procedure, shortened: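 Compound was added at a final 10 μM to RAW-Dual macrophages in 384-well plates and left overnight. Confluency was imaged with IncuCyte, and two masks were generated in IncuCyte software over all imaged wells. Each viability score is confluency relative to resting cells, and a compound met the cutoff only when both masks were above 70% of resting cells.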
# [4] = agonist: CpG ODN 1826 0.5 ug/mL
Structure (SMILES),"NF-kB reporter [1, 4]",NF-kB reporter ([1]; agonist: LPS 0.1 ug/mL),NF-kB reporter ([1]; agonist: MPLA […]),IRF reporter ([2]; agonist: 3'3'-cGAMP 10 ug/mL),IRF reporter ([2]; agonist: LPS 0.1 ug/mL),IRF reporter ([2]; agonist: MPLA […]),viability score [3]
CCOc1cc(C=C2SC(=S)N(CCS(=O)(=O)O)C2=O)ccc1O,0.952 ± 0.087,1.04 ± 0.077,0.951 ± 0.15,0.925 ± 0.027,1.28 ± 0.14,0.997 ± 0.2,1.02 (active)
N=C(N)c1ccc(OCCCCCOc2ccc(C(=N)N)cc2)cc1.O=S(=O)(O)CCO.O=S(=O)(O)CCO,0.243 ± 0.017,0.46 ± 0.037,0.492 ± 0.027,0.715 ± 0.079,1.18 ± 0.2,0.788 ± 0.16,0.305 (inactive)
COc1ccc(NC(=O)c2cn(-c3cc(N4CCCCC4)ncn3)cn2)cc1F,1.31 ± 0.074,1.13 ± 0.086,1.22 ± 0.035,1.52 ± 0.45,1.01 ± 0.1,1.23 ± 0.3,0.97 (active)
O=C(Nc1ccc([N+](=O)[O-])cc1)Nc1ccc(Cl)cn1,0.838 ± 0.065,0.942 ± 0.074,0.986 ± 0.14,0.893 ± 0.041,1.39 ± 0.1,1.61 ± 0.14,1 (active)
O=C(Nc1ccc([N+](=O)[O-])cc1Cl)c1cccnc1,0.871 ± 0.26,0.96 ± 0.11,0.982 ± 0.16,0.958 ± 0.061,1.06 ± 0.23,1.33 ± 0.37,0.996 (active)
CC[C@H](C)C(=O)O[C@H]1CCC=C2C=C[C@H](C)[C@H](CC[C@@H]3C[C@@H](O)CC(=O)O3)[C@H]21,1.34 ± 0.13,1.57 ± 0.14,1.04 ± 0.063,0.751 ± 0.051,1.01 ± 0.061,1.1 ± 0.085,0.935 (active)
CC(=O)c1c(C)c2cnc(Nc3ccc(N4CCNCC4)cn3)nc2n(C2CCCC2)c1=O.Cl,1.27 ± 0.47,1.14 ± 0.064,1.22 ± 0.1,0.363 ± 0.014,0.898 ± 0.16,0.966 ± 0.16,0.982 (active)
CC(C)C(C(=O)Nc1ccccc1C(N)=O)N1C(=O)c2ccccc2C1=O (stereo not drawn),0.93 ± 0.085,1.1 ± 0.071,0.932 ± 0.058,1.02 ± 0.043,1.34 ± 0.16,1.16 ± 0.075,1.01 (active)
CC(=O)Oc1cc(C(F)(F)F)ccc1C(=O)O,0.977 ± 0.13,1.05 ± 0.19,0.91 ± 0.053,0.976 ± 0.03,1.32 ± 0.32,1.21 ± 0.23,1 (active)
CCOc1ccc(C(CN)N2CCOCC2)cc1 (stereo not drawn),1.07 ± 0.048,0.934 ± 0.079,1.08 ± 0.075,0.943 ± 0.046,1.33 ± 0.28,1.29 ± 0.44,0.941 (active)
CCN(CC)CC#CCOC(=O)C(O)(c1ccccc1)C1CCCCC1 (stereo not drawn),0.65 ± 0.059,1.2 ± 0.094,1.18 ± 0.053,0.92 ± 0.062,1.67 ± 0.11,1.3 ± 0.32,0.293 (inactive)
COC(=O)NN=Cc1cccs1,1.04 ± 0.19,1.05 ± 0.084,0.974 ± 0.11,0.987 ± 0.031,1 ± 0.096,1.22 ± 0.21,0.997 (active)
C=C1c2cccc(O)c2C(=O)C2=C(O)[C@]3(O)C(=O)C(C(N)=O)=C(O)[C@@H](N(C)C)[C@@H]3[C@@H](O)[C@H]12.Cl,1.16 ± 0.29,0.985 ± 0.064,0.952 ± 0.07,0.914 ± 0.045,1.22 ± 0.23,1.14 ± 0.13,0.962 (active)
COc1cc(O)c2c(=O)cc(-c3ccc(O)cc3)oc2c1,1.15 ± 0.098,1.04 ± 0.076,1.01 ± 0.024,0.795 ± 0.11,0.959 ± 0.049,0.798 ± 0.099,0.997 (active)

# — the supplement of paper PMC10646978
